Bioassay records as filed in PubChem.
rTrxR1 inhibitor: rat TrxR1 inhibition; actives 1% (n = 390,000); recombinant rTrxR1, NADPH fluorescence consumption, selenite substrate; AID 588453; Potency, µM (doses to about 114 µM), for the others: at the highest dose activity change, negative = inhibition, most hits filed as inhibitors; also: potency is read from the fitted curve at half-maximal effect; nearly all actives have a fitted effect of over 65% in size
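Rat TrxR1 (90 nM in the dispensed reagent) was pre-reduced with 400 uM NADPH for 5 min at room temperature, then incubated with compound for 15 min. After 400 uM selenite was added, NADPH fluorescence (Ex 340/Em 450 nm) was followed for 8 min.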
RORgamma inh: ROR gamma (mouse) transcription inhibition. Potency, µM (titrated, usually from 53.6 µM), inactives show at the highest dose activity change, negative = inhibition, actives largely listed as inhibitors. Drosophila S2 Gal4-RORgamma UAS-luciferase reporter, 20 h. P51450. actives 5.4% (n = 310,000); also: potency is read from the fitted curve at half-maximal effect; nearly all actives have a fitted effect of over 60% in size
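A Gal4/UAS one-hybrid system in insect cells: metallothionein-promoter Gal4–ROR gamma fusion plus Photinus luciferase reporter. Copper sulfate 700 uM final, 20 hr ambient incubation, luminescent detection after 10 min with reagent.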
GALK inh: galactokinase (human) inhibition. actives 0.007% (n = 270,000). P51570. Potency, µM (top dose mostly 57.5 µM), for inactives: top-dose activity change, negative = inhibition, hits mostly inhibitors. Purified GALK, Kinase-Glo residual ATP luminescence; also: potency is read from the fitted curve at half-maximal effect
Target sequence (P51570 whole entry, looked up): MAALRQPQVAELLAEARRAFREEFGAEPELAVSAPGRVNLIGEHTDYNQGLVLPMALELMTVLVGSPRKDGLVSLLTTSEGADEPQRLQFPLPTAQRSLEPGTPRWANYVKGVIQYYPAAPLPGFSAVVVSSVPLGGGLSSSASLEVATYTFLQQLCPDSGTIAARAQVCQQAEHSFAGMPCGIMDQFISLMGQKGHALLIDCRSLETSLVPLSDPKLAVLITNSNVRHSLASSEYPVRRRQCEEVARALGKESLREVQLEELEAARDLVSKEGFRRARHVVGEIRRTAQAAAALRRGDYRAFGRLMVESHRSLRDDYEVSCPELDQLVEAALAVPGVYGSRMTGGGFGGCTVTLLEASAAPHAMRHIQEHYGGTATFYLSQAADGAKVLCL
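5 nM enzyme, 35 uM ATP, 100 uM galactose, 20 mM HEPES pH8.0, 5 mM MgCl2; 1 h RT; residual ATP by Kinase-Glo Plus luminescence, qHTS format.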
Coupling enz: coupling enzyme interference in Giardia aldolase counter-screen; coupling enzyme system counterscreen, AmpLite Red fluorescence; activity change, negative = inhibition, % at 58.2 µM, hits read low; actives 0.67% (n = 290,000); in the data active = activity change below about -30%
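Counterscreen lacking aldolase: glyceraldehyde-3-phosphate coupling-enzyme reagent preincubated 10 min at RT with compound (at 57.5 uM final), then substrate/coupling system with AmpLite Red added; fluorescence read at 525/598 nm after 20 min RT.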
TrxR1 substrate: substrates of rat thioredoxin reductase 1; Potency, µM (series often up to 114 µM), inactives show top-dose activity change, negative = substrate turnover; actives 0.01% (n = 390,000); O89049; purified TrxR1 substrate turnover, NADPH consumption readout; AID 588456; also: potency is read from the fitted curve at half-maximal effect; nearly all actives have a fitted effect of over 50% in size
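Rat TrxR1, dispensed at 90 nM, was prereduced with 400 uM NADPH (final) for 5 min at ~22 deg C, then incubated with compound 15 min before 400 uM selenite. A first-read NADPH fluorescence drop versus no-compound background flagged substrates.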
VP16 counter: inhibits Gal4-VP16 luciferase reporter, ROR gamma counter-screen; Potency, µM (highest dose often 53.6 µM), without a hit: top-dose activity, negative = inhibition, usual class: inhibitors; Drosophila S2 Gal4-VP16 UAS-luciferase, luminescence, 20 h; actives 3.5% (n = 310,000);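 also: Gal4-VP16 expression switched on by copper sulfate through the metallothionein promoter; potency is read from the fitted curve at half-maximal effect; nearly all actives have a fitted effect of over 50% in size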
* marks the source's active call; other numbers are inactive results; ? = inconclusive; . = no result shown; [ ] = another dose, or the depositor's remark. Only some compounds are listed: those with a hit (about 5.9% of all), similar ones and a draw of the others. Unless noted, calls follow the shape of the dose curve; as a rule, active = well fitted curve in the direction sought with a large enough effect; inconclusive = small, poorly fitted or top-dose-only effect, or another doubt; inactive = no such curve, though single readings can be large; an effect the other way counts as inactive or inconclusive. % is scaled to controls: 0 for no effect and ±100 for the full control effect.

SMILES	rTrxR1 inhibitor	RORgamma inh	GALK inh	Coupling enz	TrxR1 substrate	VP16 counter
N#CC1=C(N)C(C#N)(C#N)C(c2cccnc2)C2CC(c3ccccc3)CC=C12 (stereo not drawn)	?	11µM*	-1%	3	7%	18µM*
FC(F)Sc1ccc(NC(=S)NCc2ccccc2)cc1	14%[57.1 µM]	11µM*	0%	0	4%[57.1 µM]	?
COc1ccc(-c2cn[nH]c2-c2ccc(OCc3ccccc3)cc2O)cc1OC	10%	7%	1%	3	7%	-2%
CCOC(=O)c1c(NC(=O)C2=C(C)NC(=S)NC2c2ccc(F)cc2)sc(C)c1C (stereo not drawn)	25%	13µM*	0%	3	-4%	?
N#CC1=C(N)NC(SCC(=O)Nc2ccc(Br)cc2)=C(C#N)C12CCCCC2	15%[57.1 µM]	37%	3%	0	-25%[57.1 µM]	-13%
O=[N+]([O-])c1ccccc1/C=C/C=N/n1c(-c2ccco2)n[nH]c1=S	-23%[57.1 µM]	8.9µM*	1%	3	3%[57.1 µM]	6%
COc1ccc(C(=O)O/N=C(\N)c2ccc(OC)c(OC)c2)c(OC)c1	10%	-20%	-1%	3	1%	-11%
CCCN(C(=O)c1c(C)oc2ncnc(N3CCOCC3)c12)c1ccc(Cl)c(Cl)c1	10%	.	.	.	0%	.
O=C(N/N=C/c1cc(Cl)ccc1O)C(=O)Nc1ccccc1OC(F)(F)C(F)F	-14%	0.89µM*	1%	-3	-11%	2.5µM*
O=C1C2C3C=CC(C2C(=O)N1C1CCCCC1)C1C2C(=O)N(C4CCCCC4)C(=O)C2C31 (stereo not drawn)	-5%	-1%	0%	2	1%	-4%
O=C(NNc1ccccc1)c1sc2ccccc2c1Cl	-9%	.	.	.	-8%	.
COc1cccc(N2CC(C(=O)Nc3nnc(SCC(=O)NC4CCCC4)s3)CC2=O)c1 (stereo not drawn)	?	13%	-6%	.	-4%	-15%
Cc1ccc(NC(=O)Cn2c(=O)n(Cc3ccc(C(=O)NCc4ccc5c(c4)OCO5)cc3)c(=O)c3ccccc32)cc1	12%	.	.	.	-1%	.
CCN(CC)C(=O)c1ccc2c3c(cccc13)C(=O)N(CCc1ccc(OC)c(OC)c1)C2=O	-5%	33%	1%	-1	-10%	-6%
COC(=O)c1cccc(C23CC4(C2)[C@H](CN(Cc2ccc(-c5ccccc5)cc2)[C@@H]4c2ccccc2)C3c2ccccc2)c1 (stereo partly drawn)	6%	-15%	0%	3	2%	-4%
COC(=O)NC(c1ccccc1)C(C(=O)OC)C(=O)OC (stereo not drawn)	.	5%[10 µM]	.	-31*	.	8%[10 µM]
Cc1ccc(-c2n[nH]c(=S)n2/N=C/c2ccc(C(=O)O)cc2)cc1	-19%	-18%	-2%	2	0%	-2%
Cc1c(C)c2c(OCC(=O)N3CCC(C(=O)O)CC3)cc3c(c2oc1=O)CCC(C)(C)O3	79µM*	8%	.	-4	602%	4%
CCOc1ccc(N(CCCCO)C(=S)NC(=O)c2ccc(C)c(Br)c2)cc1	-13%	2.5µM*	-1%	6	4%	5.6µM*
Cc1onc(-c2ccccc2)c1C(=O)N/N=C(\N)COc1ccc(Cl)cc1	-9%[57.1 µM]	1µM*	0%	1	-2%[57.1 µM]	1.3µM*
CC1CCN(c2nc3ccc(C(=O)N4CCN(Cc5ccc6c(c5)OCO6)CC4)cc3s2)CC1	12%	?	1%	3	5%	7.1µM*
Cc1ccc(SCCC(=O)N/N=C/c2ccccc2O)cc1	8%	0.63µM*	0%	-29	5%	0.63µM*
CCOC(=O)CSc1nnc(-c2ccc(OC)cc2OC)o1	15%	8.9µM*	-2%	-1	6%	?
CCc1ccc(Nc2ccc3nonc3c2[N+](=O)[O-])cc1	32%[57.1 µM]	.	.	.	7%	.
COc1ccc2nc(NC(=O)c3ccccc3C(=O)O)sc2c1	31%	-4%	4%	8	3%	-9%
SMILES	rTrxR1 inhibitor	RORgamma inh	GALK inh	Coupling enz	TrxR1 substrate	VP16 counter
Cc1cc(C(=O)N2CCCC(N3CCN(c4cccc(C(F)(F)F)c4)CC3)C2)c(C)o1 (stereo not drawn)	7%	-5%	-3%	0	4%	-5%
COc1ccc(CNC(=S)Nc2ccc3nc(N4CCN(C)CC4)cc(C)c3c2)cc1	?	-29%	0%	1	4%	-1%
CCOc1ccc2nc(N3C(=O)/C(=C/c4ccc(Cl)cc4)NC3=S)sc2c1	23%[57.1 µM]	1.1µM*	-2%	2	8%[57.1 µM]	1.6µM*
O=C(NC1CCCCC1)C(c1cccnc1)N(C(=O)CCl)c1ccccc1Cl (stereo not drawn)	3%[57.1 µM]	?	1%	0	-19%[57.1 µM]	0%
COc1ccc(NC(=O)c2cccnc2SC)cc1S(=O)(=O)N1CCCCC1	1%[11.4 µM]	6%	0%	-4	-3%[11.4 µM]	2%
CC(/C=C1\SC(=S)N(CCCC(=O)Nc2ccc(C(=O)O)c(O)c2)C1=O)=C\c1ccccc1	?	-27%	-6%	5	-16%	-25%
Cc1cc(Br)ccc1SCC(=O)OCC(=O)c1c(N)n(C)c(=O)n(C)c1=O	22%	-5%	7%	-2	1%	-2%
Cc1cccc(-n2c(Cn3nc(C)c([N+](=O)[O-])c3C)n[nH]c2=S)c1	?	11µM*	.	8	2%	-5%
COc1ccc(/C=N/N(CCC(=O)NC(C)(C)C)C2=NS(=O)(=O)c3ccccc32)cc1	56%	-7%	5%	2	49%	-1%
O=c1c2cc3c(nc2[nH]c(=S)n1-c1ccccc1)CCCC3	11%	2.5µM*	-1%	-2	3%	?
COc1coc(C(O)C[N+](=O)[O-])cc1=O (stereo not drawn)	50µM*	0%	.	2	5%	1%
CCn1c(-c2nn(C)cc2Cl)n[nH]c1=S	-14%	11µM*	2%	0	2%	?
Cc1cc(C(=O)Cn2nc(C(=O)O)c3ccccc3c2=O)c(C)n1C1CC1	-3%[57.1 µM]	20%	0%	-6	2%[57.1 µM]	-2%
S=c1[nH]c2ccccc2o1	?	28µM*	1%	-2	-7%	-18%[10 µM]
CCCCC1C(=O)N(c2ccccc2)N(c2ccc(O)cc2)C1=O (stereo not drawn)	7.9µM*	4.5µM*	.	-3	6%	5.6µM*
Cc1cc(Br)c(OCc2ccc(C(=O)N/N=C3\CC4CC=CC34)cc2)c(Br)c1 (stereo not drawn)	-62%	7.9µM*	.	2	11%[57.1 µM]	?
N=c1c2c(-c3ccccc3)c(-c3ccccc3)n(Cc3ccco3)c2ncn1CCCO	28%[57.1 µM]	3.2µM*	-1%	2	14%[57.1 µM]	3.2µM*
CC1CN(c2ccc([N+](=O)[O-])c(NCCOc3ccccc3)c2)CC(C)N1 (stereo not drawn)	18%	-12%	-4%	2	-2%	0%
CN=c1scc(-c2ccc([N+](=O)[O-])cc2)n1/N=C/c1ccco1	28%[57.1 µM]	-21%	-1%	-1	9%[57.1 µM]	3%
CC1S/C(=N/N=C/c2ccco2)NC1=O (stereo not drawn)	3%[57.1 µM]	11µM*	-1%	-1	2%[57.1 µM]	?
